From paper PMC7862700, “An all-to-all approach to the identification of sequence-specific readers for epigenetic DNA modifications on cytosine”

Tests used:
Experiment in all cases: DAPPL (digital affinity profiling via proximity ligation, sequencing); 10 mM Tris-HCl pH 7.5, 50 mM NaCl, 1 mM DTT, 4% glycerol, room temperature, 30 min; GST-TFs on glutathione beads, 16-mer random dsDNA library, 0.1% formaldehyde crosslink after washing; high values mean tight binding
Conditions in all cases: protein: recombinant; tags: N-terminal GST; dsDNA, one strand shown
ERF = molecular target: T1, ERF (Homo sapiens, UniProt P50548 1-548)
T1 sequence: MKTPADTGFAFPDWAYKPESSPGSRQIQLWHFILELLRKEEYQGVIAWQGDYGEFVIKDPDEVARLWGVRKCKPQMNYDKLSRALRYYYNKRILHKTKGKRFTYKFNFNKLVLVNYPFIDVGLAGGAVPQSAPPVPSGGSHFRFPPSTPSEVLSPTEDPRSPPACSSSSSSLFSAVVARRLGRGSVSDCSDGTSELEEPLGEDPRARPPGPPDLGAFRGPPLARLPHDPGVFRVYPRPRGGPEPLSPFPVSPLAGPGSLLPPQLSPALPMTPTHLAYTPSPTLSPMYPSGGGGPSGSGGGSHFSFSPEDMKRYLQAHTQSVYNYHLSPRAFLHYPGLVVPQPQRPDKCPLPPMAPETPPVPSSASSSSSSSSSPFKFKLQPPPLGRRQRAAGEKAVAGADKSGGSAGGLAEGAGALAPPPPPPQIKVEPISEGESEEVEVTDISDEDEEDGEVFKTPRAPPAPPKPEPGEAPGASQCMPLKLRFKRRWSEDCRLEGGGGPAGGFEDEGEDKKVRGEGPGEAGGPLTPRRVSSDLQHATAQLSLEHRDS
In short: (§1)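 Binding signal is each hexamer's read frequency for a factor divided by its frequency in the tag-only sample. The factors were GST-fused human transcription factors from yeast, captured on glutathione beads, DNA-barcoded and pooled with that sample. Pools were incubated with 200 nmole of a random double-stranded 16-mer DNA library in Tris/NaCl/DTT/glycerol buffer at room temperature for 30 min, then washed, crosslinked with 0.1% formaldehyde, proximity-ligated with BsaI/T4 ligase (1 h, 37 °C), PCR-amplified and sequenced on an Illumina NextSeq500.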

ETV3L = molecular target: T2, ETV3L (Homo sapiens, UniProt Q6ZN32 1-361)
T2 sequence: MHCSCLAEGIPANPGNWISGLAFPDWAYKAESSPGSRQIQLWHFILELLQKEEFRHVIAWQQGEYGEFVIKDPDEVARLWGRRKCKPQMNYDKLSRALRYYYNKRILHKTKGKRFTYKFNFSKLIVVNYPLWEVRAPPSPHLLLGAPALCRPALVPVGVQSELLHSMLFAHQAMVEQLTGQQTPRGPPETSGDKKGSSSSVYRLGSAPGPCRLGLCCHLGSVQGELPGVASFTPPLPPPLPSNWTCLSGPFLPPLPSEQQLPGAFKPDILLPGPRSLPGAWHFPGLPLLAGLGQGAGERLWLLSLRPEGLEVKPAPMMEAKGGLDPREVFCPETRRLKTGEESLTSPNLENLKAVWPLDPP
In short: as §1

ETS2 = molecular target: T3, ETS2 (Homo sapiens, UniProt P15036 1-469)
T3 sequence: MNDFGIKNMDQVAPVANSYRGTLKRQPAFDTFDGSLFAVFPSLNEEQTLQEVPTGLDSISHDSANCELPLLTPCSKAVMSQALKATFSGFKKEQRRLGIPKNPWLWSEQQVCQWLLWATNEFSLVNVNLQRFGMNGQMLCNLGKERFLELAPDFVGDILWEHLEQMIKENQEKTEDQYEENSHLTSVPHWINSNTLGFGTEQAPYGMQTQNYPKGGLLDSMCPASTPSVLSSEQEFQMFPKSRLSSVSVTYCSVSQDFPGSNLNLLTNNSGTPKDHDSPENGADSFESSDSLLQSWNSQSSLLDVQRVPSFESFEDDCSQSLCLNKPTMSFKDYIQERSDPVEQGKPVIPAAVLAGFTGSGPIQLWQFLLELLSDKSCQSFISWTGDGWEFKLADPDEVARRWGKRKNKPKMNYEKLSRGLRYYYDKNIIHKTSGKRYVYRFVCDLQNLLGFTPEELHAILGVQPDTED
In short: as §1

SPDEF = molecular target: T4, SPDEF (Homo sapiens, UniProt O95238 1-335)
T4 sequence: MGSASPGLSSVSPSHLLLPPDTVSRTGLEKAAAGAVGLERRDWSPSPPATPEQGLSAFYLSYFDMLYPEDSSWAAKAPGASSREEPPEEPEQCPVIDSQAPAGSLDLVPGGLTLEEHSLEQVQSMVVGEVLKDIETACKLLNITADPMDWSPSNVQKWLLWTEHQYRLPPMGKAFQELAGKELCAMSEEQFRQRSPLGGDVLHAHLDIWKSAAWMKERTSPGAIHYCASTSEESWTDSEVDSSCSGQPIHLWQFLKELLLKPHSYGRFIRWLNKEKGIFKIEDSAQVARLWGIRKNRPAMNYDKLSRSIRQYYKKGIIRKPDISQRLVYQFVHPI
In short: as §1

ETV7 = molecular target: T5, ETV7 (Homo sapiens, UniProt Q9Y603 1-341)
T5 sequence: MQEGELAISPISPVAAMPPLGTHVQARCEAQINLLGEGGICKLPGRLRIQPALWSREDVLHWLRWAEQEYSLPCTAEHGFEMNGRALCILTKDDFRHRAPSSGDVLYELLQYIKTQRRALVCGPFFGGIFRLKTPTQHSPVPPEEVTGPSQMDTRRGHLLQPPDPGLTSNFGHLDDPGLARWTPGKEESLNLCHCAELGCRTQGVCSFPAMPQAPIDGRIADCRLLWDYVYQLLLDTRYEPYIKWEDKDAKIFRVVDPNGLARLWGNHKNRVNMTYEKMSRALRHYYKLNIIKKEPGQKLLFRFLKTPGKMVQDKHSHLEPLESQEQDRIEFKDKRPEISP
In short: as §1

ELF5 = molecular target: T6, ELF5 (Homo sapiens, UniProt Q9UKW6-2 1-255)
T6 sequence: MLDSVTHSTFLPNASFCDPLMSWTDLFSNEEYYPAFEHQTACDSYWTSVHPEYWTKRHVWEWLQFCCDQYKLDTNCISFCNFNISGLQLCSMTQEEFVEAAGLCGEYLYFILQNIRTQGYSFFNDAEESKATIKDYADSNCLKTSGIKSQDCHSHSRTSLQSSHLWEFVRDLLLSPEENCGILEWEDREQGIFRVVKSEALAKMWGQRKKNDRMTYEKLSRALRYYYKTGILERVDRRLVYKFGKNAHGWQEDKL
In short: as §1

ETV3 = molecular target: T7, ETV3 (Homo sapiens, UniProt P41162-2 1-143)
T7 sequence: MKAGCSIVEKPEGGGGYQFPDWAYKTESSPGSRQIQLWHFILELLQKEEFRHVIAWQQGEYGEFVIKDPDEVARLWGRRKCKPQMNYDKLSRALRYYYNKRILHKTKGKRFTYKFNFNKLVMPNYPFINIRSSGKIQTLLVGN
In short: as §1

ETV6 = ETV6 (Homo sapiens, UniProt P41212 1-452)
Sequence of ETV6 (P41212 whole entry): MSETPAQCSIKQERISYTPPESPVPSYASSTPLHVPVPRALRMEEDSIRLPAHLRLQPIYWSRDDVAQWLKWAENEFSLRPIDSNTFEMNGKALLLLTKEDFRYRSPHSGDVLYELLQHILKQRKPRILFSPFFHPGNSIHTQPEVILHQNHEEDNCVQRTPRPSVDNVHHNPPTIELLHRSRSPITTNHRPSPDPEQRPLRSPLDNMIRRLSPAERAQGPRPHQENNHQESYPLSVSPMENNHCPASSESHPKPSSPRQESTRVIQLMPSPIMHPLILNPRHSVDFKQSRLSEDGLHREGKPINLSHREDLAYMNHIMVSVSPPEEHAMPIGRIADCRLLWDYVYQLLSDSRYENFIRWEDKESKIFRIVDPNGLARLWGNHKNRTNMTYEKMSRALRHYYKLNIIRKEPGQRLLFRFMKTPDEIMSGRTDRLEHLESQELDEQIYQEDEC
In short: as §1

Sequence	binding signal (ERF)	binding signal (ETV3L)	binding signal (ETS2)	binding signal (SPDEF)	binding signal (ETV7)	binding signal (ELF5)	binding signal (ETV3)	binding signal (ETV6)
ACAATT	1.25 fold enrichment (6-mer frequency, TF over GST control)	1.23 fold enrichment (6-mer frequency, TF over GST control)	1.29 fold enrichment (6-mer frequency, TF over GST control)	1.13 fold enrichment (6-mer frequency, TF over GST control)	1.21 fold enrichment (6-mer frequency, TF over GST control)	1.32 fold enrichment (6-mer frequency, TF over GST control)	1.27 fold enrichment (6-mer frequency, TF over GST control)	1.25 fold enrichment (6-mer frequency, TF over GST control)
TTTCTC	1.58 fold enrichment (6-mer frequency, TF over GST control)	1.68 fold enrichment (6-mer frequency, TF over GST control)	1.77 fold enrichment (6-mer frequency, TF over GST control)	1.49 fold enrichment (6-mer frequency, TF over GST control)	1.57 fold enrichment (6-mer frequency, TF over GST control)	1.56 fold enrichment (6-mer frequency, TF over GST control)	1.62 fold enrichment (6-mer frequency, TF over GST control)	1.65 fold enrichment (6-mer frequency, TF over GST control)
AGCTTT	1.15 fold enrichment (6-mer frequency, TF over GST control)	1.2 fold enrichment (6-mer frequency, TF over GST control)	1.19 fold enrichment (6-mer frequency, TF over GST control)	1.12 fold enrichment (6-mer frequency, TF over GST control)	1.25 fold enrichment (6-mer frequency, TF over GST control)	1.04 fold enrichment (6-mer frequency, TF over GST control)	1.07 fold enrichment (6-mer frequency, TF over GST control)	1.19 fold enrichment (6-mer frequency, TF over GST control)
TTATGG	1.31 fold enrichment (6-mer frequency, TF over GST control)	1.32 fold enrichment (6-mer frequency, TF over GST control)	1.26 fold enrichment (6-mer frequency, TF over GST control)	1.26 fold enrichment (6-mer frequency, TF over GST control)	1.36 fold enrichment (6-mer frequency, TF over GST control)	1.28 fold enrichment (6-mer frequency, TF over GST control)	1.44 fold enrichment (6-mer frequency, TF over GST control)	1.35 fold enrichment (6-mer frequency, TF over GST control)
TCATAT	1.22 fold enrichment (6-mer frequency, TF over GST control)	1.3 fold enrichment (6-mer frequency, TF over GST control)	1.27 fold enrichment (6-mer frequency, TF over GST control)	1.23 fold enrichment (6-mer frequency, TF over GST control)	1.05 fold enrichment (6-mer frequency, TF over GST control)	1.19 fold enrichment (6-mer frequency, TF over GST control)	1.26 fold enrichment (6-mer frequency, TF over GST control)	1.24 fold enrichment (6-mer frequency, TF over GST control)
TAGTTA	1.18 fold enrichment (6-mer frequency, TF over GST control)	1.1 fold enrichment (6-mer frequency, TF over GST control)	1.12 fold enrichment (6-mer frequency, TF over GST control)	1.06 fold enrichment (6-mer frequency, TF over GST control)	1.1 fold enrichment (6-mer frequency, TF over GST control)	1.06 fold enrichment (6-mer frequency, TF over GST control)	1.12 fold enrichment (6-mer frequency, TF over GST control)	1.16 fold enrichment (6-mer frequency, TF over GST control)
CTGGTA	1.28 fold enrichment (6-mer frequency, TF over GST control)	1.34 fold enrichment (6-mer frequency, TF over GST control)	1.32 fold enrichment (6-mer frequency, TF over GST control)	1.4 fold enrichment (6-mer frequency, TF over GST control)	1.4 fold enrichment (6-mer frequency, TF over GST control)	1.35 fold enrichment (6-mer frequency, TF over GST control)	1.29 fold enrichment (6-mer frequency, TF over GST control)	1.29 fold enrichment (6-mer frequency, TF over GST control)
